“And” between values parts separate entries of the source, which are not always exact repeats. Equal entries are not always repeated. A structure can be active in one record and inactive in another. The source made the active and inactive calls. How the source made its calls: active means hit-call score of the fitted dose curve at least 0.9, where 1 is the maximum; inactive means score below 0.9.
Columns and labels:
[1] = target: Transcription factor E2F1 (Homo sapiens) (UniProt Q01094); assay: ATG_E2F_CIS: Attagene CIS-FACTORIAL HepG2 Assay for human E2F Transcription Factor 1 (AID 2282935); conditions: HepG2 Attagene cis-reporter, E2F reporter RNA transcripts; actives raise or lower the signal
Chain of Transcription factor E2F1 (Homo sapiens) (Q01094 whole entry, looked up): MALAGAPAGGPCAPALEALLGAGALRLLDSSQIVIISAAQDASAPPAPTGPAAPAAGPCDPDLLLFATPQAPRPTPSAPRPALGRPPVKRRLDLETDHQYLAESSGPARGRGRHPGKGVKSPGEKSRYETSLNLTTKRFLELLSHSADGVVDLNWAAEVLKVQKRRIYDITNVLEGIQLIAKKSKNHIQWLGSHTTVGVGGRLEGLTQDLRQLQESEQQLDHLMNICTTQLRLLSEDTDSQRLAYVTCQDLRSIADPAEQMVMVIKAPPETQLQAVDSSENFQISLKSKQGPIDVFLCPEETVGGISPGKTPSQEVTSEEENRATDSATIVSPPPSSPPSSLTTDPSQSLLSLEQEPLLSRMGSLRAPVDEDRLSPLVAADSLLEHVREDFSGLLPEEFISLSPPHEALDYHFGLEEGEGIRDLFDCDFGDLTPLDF
Method in brief: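 In this cis-factorial format, endogenous factor activity drives transfected reporters in HepG2; transcripts collected at 24 h are quantified by fluorescence after RT-PCR and capillary separation.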

[2] = ATG_E_Box_CIS: Attagene CIS-FACTORIAL HepG2 Assay for human Enhancer Box (E-box) (AID 2282936); conditions: HepG2 E-box cis-reporter transcription, actives raise or lower the signal
Method in brief: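 Measured 24 h post-dosing in HepG2 cells transfected with multiple cis-regulated reporter units, signal being reporter mRNA induction detected by fluorescent RT-PCR with capillary electrophoresis; gain or loss fitted against DMSO.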

[3] = ATG_M_61_CIS: Attagene CIS-FACTORIAL HepG2 Assay for M61 Transcription Factor (Internal Marker) (AID 2282937); conditions: HepG2 Attagene CIS-FACTORIAL M61 internal marker reporter; actives raise or lower the signal
Method in brief: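 Readout: fluorescent reporter mRNA fragments resolved by capillary electrophoresis after RT-PCR. Transiently transfected human HepG2 cells carried MRTU constructs reporting endogenous TF activity; 24 h chemical exposure; gain or loss of signal fitted relative to DMSO.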

[4] = ATG_EGR_CIS: Attagene CIS-FACTORIAL HepG2 Assay for human Early Growth Response 1 (EGR1) (AID 2282938); conditions: HepG2 Attagene CIS-FACTORIAL EGR reporter mRNA; actives raise or lower the signal
Method in brief: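 Read-out: fluorescent reporter-mRNA fragments resolved by capillary electrophoresis after RT-PCR, 24 h post-dose in transiently transfected HepG2. Endogenous transcription-factor activity reported via cis-element-regulated reporter units; gain or loss fitted relative to DMSO.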

[5] = ATG_ERE_CIS: Attagene CIS-FACTORIAL HepG2 Assay for Estrogen Response Element (ERE) (AID 2282940); conditions: HepG2 ERE cis-reporter, Attagene RNA transcript; actives raise or lower the signal
Method in brief: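 Fluorescence of capillary-separated, FAM-labelled reporter cDNA fragments indicates reporter mRNA levels in HepG2 cells exposed to chemicals for 24 h. Transient transfection with cis-regulated units; data fitted in both directions against DMSO.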

[6] = ATG_Ets_CIS: Attagene CIS-FACTORIAL HepG2 Assay for human Erythroblast Transformation Specific (ETS) (AID 2282941); conditions: HepG2 ETS cis-reporter transcription, actives raise or lower the signal
Method in brief: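 Endogenous transcription factor activity read as reporter mRNA via RT-PCR and capillary electrophoresis, with gain or loss fitted bidirectionally against DMSO. Human HepG2 liver cells, transiently transfected CIS reporter constructs, 24 h exposure.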

[7] = target: Hepatocyte nuclear factor 3-beta (Homo sapiens) (UniProt Q9Y261); assay: ATG_FoxA2_CIS: Attagene CIS-FACTORIAL HepG2 Assay for human Forkhead box A2 (FOXA2) (AID 2282942); conditions: HepG2 cis-reporter transcription factor activity, 24 h; actives raise or lower the signal
Chain of Hepatocyte nuclear factor 3-beta (Homo sapiens) (Q9Y261 whole entry, looked up): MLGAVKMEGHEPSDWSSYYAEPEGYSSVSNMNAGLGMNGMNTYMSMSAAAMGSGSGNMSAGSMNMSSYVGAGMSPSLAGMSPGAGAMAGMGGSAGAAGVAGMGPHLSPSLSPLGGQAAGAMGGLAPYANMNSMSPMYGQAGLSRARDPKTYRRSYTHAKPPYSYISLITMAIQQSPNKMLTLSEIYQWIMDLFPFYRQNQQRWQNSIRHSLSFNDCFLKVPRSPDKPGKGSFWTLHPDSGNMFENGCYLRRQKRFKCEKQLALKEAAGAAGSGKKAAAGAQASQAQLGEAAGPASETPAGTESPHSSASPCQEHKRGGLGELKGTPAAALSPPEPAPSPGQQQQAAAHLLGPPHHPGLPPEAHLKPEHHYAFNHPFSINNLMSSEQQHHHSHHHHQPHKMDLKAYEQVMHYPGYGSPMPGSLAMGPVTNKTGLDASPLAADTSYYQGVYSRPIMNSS
Method in brief: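 Readout: fluorescent reporter transcripts resolved by capillary electrophoresis after RT-PCR. Transiently transfected HepG2, 24 h compound exposure, endogenous TF activity at cis promoter elements. Gain or loss of signal fitted relative to DMSO.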

[8] = ATG_FoxO_CIS: Attagene CIS-FACTORIAL HepG2 Assay for human Forkhead box O (FoxO) (AID 2282943); conditions: HepG2 Attagene cis-reporter, FoxO element, mRNA; actives raise or lower the signal
Method in brief: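 24 h chemical exposure, HepG2 with transient cis-MRTU transfection. RNA extraction, oligo(dT) RT, reporter-specific PCR, primer-extension labelling, HpaI digestion, CE fragment analysis; bidirectional fit, DMSO baseline.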

[9] = ATG_GATA_CIS: Attagene CIS-FACTORIAL HepG2 Assay for human GATA Binding Protein (AID 2282944); conditions: HepG2 GATA cis-element reporter, Attagene multiplex mRNA; actives raise or lower the signal
Method in brief: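 After transfecting HepG2 cells with multiple cis-regulated reporter units, chemicals are dosed for 24 h; isolated RNA undergoes RT-PCR and fluorescent labeling before capillary electrophoresis, with activity expressed against DMSO.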

[10] = ATG_GLI_CIS: Attagene CIS-FACTORIAL HepG2 Assay for human Zinc Finger Protein GLI1 (AID 2282945); conditions: HepG2, Attagene cis-factorial reporter mRNA, GLI element; actives raise or lower the signal
Method in brief: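 HepG2 cells transiently transfected with cis-promoter multiplexed reporter units report endogenous transcription factor activity. After 24 h chemical exposure, reporter mRNA was quantified by RT-PCR, 6-FAM labelling, HpaI digestion and capillary electrophoresis, with bidirectional fitting against DMSO.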

[11] = ATG_M_06_CIS: Attagene CIS-FACTORIAL HepG2 Assay for M06 Transcription Factor (Internal Marker) (AID 2282950); conditions: HepG2 Attagene CIS-FACTORIAL M06 internal marker reporter; actives raise or lower the signal
Method in brief: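 HepG2 liver cells, 24 h exposure. Reporter transcripts from transfected cis-element constructs quantified by RT-PCR/capillary electrophoresis fluorescence. Bidirectional curve fit against DMSO.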

[12] = target: Hepatocyte nuclear factor 6 (Homo sapiens) (UniProt Q9UBC0); assay: ATG_HNF6_CIS: Attagene CIS-FACTORIAL HepG2 Assay for human Hepatocyte Nuclear Factor 6 (HNF6) (AID 2282952); conditions: HepG2 Attagene cis-factorial HNF6 reporter transcription; actives raise or lower the signal
Chain of Hepatocyte nuclear factor 6 (Homo sapiens) (Q9UBC0 whole entry, looked up, the tested form may be a part): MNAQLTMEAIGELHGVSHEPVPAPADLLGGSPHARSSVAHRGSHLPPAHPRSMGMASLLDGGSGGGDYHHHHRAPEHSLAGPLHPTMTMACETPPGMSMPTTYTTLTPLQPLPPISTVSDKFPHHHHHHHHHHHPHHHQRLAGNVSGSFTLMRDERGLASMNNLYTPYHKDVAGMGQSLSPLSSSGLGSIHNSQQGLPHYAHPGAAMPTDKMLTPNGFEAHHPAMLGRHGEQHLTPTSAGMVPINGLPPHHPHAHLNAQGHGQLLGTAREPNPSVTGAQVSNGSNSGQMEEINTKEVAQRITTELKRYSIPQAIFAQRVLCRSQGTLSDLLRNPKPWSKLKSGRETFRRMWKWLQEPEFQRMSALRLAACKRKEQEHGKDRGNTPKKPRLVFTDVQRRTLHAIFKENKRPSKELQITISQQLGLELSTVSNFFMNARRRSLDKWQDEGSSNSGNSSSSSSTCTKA
Method in brief: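 First, HepG2 cells were transfected with the multiplexed cis reporter library and dosed with chemical for 24 h. Next, RNA was reverse-transcribed, PCR-amplified and fluorescently labelled. Finally, HpaI-digested fragments were read by capillary electrophoresis.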

[13] = target: Heat shock factor protein 1 (Homo sapiens) (UniProt Q00613); assay: ATG_HSE_CIS: Attagene CIS-FACTORIAL HepG2 Assay for human Heat Shock Transcription Factor 1 (HSE) (AID 2282953); conditions: HepG2 HSE cis-reporter, Attagene RNA transcription; actives raise or lower the signal
Chain of Heat shock factor protein 1 (Homo sapiens) (Q00613 whole entry, looked up, the tested form may be a part): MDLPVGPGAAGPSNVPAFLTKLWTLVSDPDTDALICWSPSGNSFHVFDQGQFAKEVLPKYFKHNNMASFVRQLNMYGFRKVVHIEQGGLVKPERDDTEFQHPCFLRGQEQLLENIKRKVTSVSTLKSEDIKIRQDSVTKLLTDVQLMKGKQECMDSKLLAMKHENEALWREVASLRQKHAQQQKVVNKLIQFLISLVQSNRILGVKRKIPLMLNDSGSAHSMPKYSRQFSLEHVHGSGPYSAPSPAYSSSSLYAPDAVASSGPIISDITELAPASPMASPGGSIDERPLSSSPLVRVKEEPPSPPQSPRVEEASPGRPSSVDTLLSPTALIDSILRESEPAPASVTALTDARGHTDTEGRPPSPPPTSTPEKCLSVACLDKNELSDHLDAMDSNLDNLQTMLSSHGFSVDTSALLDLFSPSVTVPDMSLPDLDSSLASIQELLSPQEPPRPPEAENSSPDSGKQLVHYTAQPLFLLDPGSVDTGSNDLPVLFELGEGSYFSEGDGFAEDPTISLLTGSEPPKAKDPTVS
Method in brief: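 Endogenous transcription factor activity captured via cis-promoter reporter units transfected into HepG2; treatment lasted 24 h. Fluorescence intensity of reporter fragments analysed with bidirectional curve fitting, DMSO baseline.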

[14] = ATG_MRE_CIS: Attagene CIS-FACTORIAL HepG2 Assay for human Metal Responsive Element (MRE) (AID 2282954); conditions: HepG2 MRE cis-reporter transcription, Attagene multiplex; actives raise or lower the signal
Method in brief: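 Readout: capillary electrophoresis of 6-FAM-labelled, HpaI-digested RT-PCR reporter products. System: HepG2 cells carrying transient multiplexed cis reporters, dosed 24 h. Analysis: bidirectional fit, DMSO baseline.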

[15] = ATG_GRE_CIS: Attagene CIS-FACTORIAL HepG2 Assay for human Glucocorticoid Response Elements (GRE) (AID 2282947); conditions: HepG2 GRE cis-reporter, Attagene multiplex mRNA; actives raise or lower the signal
Method in brief: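 HepG2, transient cis-reporter transfection, 24 h. Reporter mRNA: RT-PCR then CE, fluorescence. Fit both directions vs DMSO.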

[16] = ATG_ISRE_CIS: Attagene CIS-FACTORIAL HepG2 Assay for human Interferon Regulatory Factor 1 (IRF1) binding to an Interferon-Stimulated Response Element (ISRE) (AID 2282948); conditions: HepG2 ISRE cis-reporter (Attagene), mRNA transcription readout; actives raise or lower the signal
Method in brief: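 Endogenous transcription factor activity read as reporter transcript abundance via RT-PCR and capillary electrophoresis. HepG2 cells transiently transfected, 24 h chemical exposure. Gain or loss fitted against DMSO baseline.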

[17] = ATG_M_32_CIS: Attagene CIS-FACTORIAL HepG2 Assay for M32 Transcription Factor (Internal Marker) (AID 2282949); conditions: HepG2 Attagene cis-factorial M32 reporter, mRNA; actives raise or lower the signal;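 further: background control marker of the multiplexed CIS panel rather than a real target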
Method in brief: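 Transient MRTU transfection of HepG2; 24 h compound treatment; TriZol RNA, oligo(dT) RT, reporter PCR, 6-FAM primer extension, HpaI cut, CE. Gain/loss of signal vs DMSO.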

[18] = target: Hypoxia-inducible factor 1-alpha (Homo sapiens) (UniProt Q16665); assay: ATG_HIF1a_CIS: Attagene CIS-FACTORIAL HepG2 Assay for human Hypoxia Inducible Factor 1 (HIF1A) (AID 2282951); conditions: HepG2 Attagene cis-factorial HIF1a reporter transcription; actives raise or lower the signal
Chain of Hypoxia-inducible factor 1-alpha (Homo sapiens) (Q16665 whole entry, looked up): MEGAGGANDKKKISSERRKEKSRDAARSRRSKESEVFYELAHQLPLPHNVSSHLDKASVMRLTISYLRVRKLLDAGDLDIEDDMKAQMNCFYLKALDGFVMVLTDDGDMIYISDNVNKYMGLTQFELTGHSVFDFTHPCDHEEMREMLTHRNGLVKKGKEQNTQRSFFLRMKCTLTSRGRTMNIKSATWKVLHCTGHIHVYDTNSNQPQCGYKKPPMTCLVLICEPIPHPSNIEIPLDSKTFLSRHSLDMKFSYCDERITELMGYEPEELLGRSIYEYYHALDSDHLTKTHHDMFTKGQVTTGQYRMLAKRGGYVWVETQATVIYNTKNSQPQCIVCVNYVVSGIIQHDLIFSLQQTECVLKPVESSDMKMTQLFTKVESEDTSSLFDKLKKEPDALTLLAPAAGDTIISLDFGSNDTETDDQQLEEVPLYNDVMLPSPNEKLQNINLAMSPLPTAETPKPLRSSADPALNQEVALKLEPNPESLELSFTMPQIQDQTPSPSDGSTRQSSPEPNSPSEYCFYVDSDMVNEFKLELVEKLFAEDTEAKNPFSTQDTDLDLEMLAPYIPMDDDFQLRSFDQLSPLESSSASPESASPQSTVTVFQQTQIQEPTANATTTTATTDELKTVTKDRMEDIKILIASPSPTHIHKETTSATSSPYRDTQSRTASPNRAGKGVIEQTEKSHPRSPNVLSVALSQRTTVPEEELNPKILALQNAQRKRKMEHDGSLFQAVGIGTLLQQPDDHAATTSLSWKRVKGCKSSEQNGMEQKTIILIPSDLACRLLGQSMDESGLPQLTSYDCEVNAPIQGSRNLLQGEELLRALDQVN
Method in brief: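 RT-PCR/capillary electrophoresis fluorescence readout of reporter transcripts from endogenous-TF-driven cis elements in transfected HepG2 cells, 24 h exposure; activity fitted in both directions against DMSO controls.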

[19] = ATG_M_19_CIS: Attagene CIS-FACTORIAL HepG2 Assay for M19 Transcription Factor (Internal Marker) (AID 2282939); conditions: HepG2 Attagene CIS-FACTORIAL M19 internal marker reporter; actives raise or lower the signal
Method in brief: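 Signals come from fluorescence of labelled reporter-specific PCR fragments resolved by capillary electrophoresis, following 24 h treatment of HepG2 cells transfected with cis-promoter reporter units; activity was fitted in both directions relative to DMSO.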

[20] = target: Bile acid receptor (Homo sapiens) (UniProt Q96RI1); assay: ATG_IR1_CIS: Attagene CIS-FACTORIAL HepG2 Assay for human Nuclear Receptor Subfamily 1 Group H Member 4 (NR1H4), IR1 submotif (AID 2282946); conditions: IR1 reporter transcription, actives raise or lower the signal
Chain of Bile acid receptor (Homo sapiens) (Q96RI1 whole entry, looked up): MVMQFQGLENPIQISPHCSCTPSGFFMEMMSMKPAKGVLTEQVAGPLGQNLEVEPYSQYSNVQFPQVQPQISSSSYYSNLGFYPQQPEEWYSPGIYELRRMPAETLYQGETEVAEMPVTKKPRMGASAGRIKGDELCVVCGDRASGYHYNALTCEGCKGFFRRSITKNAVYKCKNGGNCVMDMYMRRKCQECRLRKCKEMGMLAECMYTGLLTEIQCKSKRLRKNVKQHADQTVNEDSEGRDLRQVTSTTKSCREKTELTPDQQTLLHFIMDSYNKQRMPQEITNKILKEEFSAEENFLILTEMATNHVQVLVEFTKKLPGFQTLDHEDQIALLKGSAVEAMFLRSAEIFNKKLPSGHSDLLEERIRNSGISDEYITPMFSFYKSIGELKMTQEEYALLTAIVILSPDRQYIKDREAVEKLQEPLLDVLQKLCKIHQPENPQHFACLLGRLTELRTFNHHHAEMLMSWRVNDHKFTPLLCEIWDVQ
Method in brief: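 Readout: reporter transcript levels by RT-PCR with fluorescent capillary electrophoresis, from HepG2 cells transiently transfected with multiplexed cis-regulated reporters and dosed 24 h. Gain- or loss-of-signal fitted versus DMSO negative control.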

Compound: CC[C@H](c1ccc(O)cc1)[C@@H](CC)c1ccc(O)cc1
- outcome [1]: inactive
- outcome [2]: inactive
- outcome [3]: inactive
- AC50 [4]: 11.1 µM (active)
- outcome [4]: inactive
- AC50 [5]: 1.02 nM (active) and 3.79 nM (active) and 1.01 nM (active)
- outcome [6]: inactive
- outcome [7]: inactive
- outcome [8]: inactive
- outcome [9]: inactive
- outcome [10]: inactive
- outcome [11]: inactive
- outcome [12]: inactive
- outcome [13]: inactive
- AC50 [14]: 11.1 µM (active)
- outcome [14]: inactive

Compound: O=C1OC2(c3ccccc31)c1cc(Br)c(O)c(Br)c1Oc1c2cc(Br)c(O)c1Br
- outcome [1]: inactive
- AC50 [2]: 62.7 µM (active)
- outcome [2]: inactive
- outcome [3]: inactive
- AC50 [4]: 62.3 µM (active)
- outcome [4]: inactive
- outcome [5]: inactive
- outcome [6]: inactive
- outcome [8]: inactive
- outcome [9]: inactive
- outcome [10]: inactive
- outcome [15]: inactive
- outcome [16]: inactive
- outcome [17]: inactive
- outcome [11]: inactive
- outcome [18]: inactive
- outcome [12]: inactive
- outcome [13]: inactive
- AC50 [14]: 76.3 µM (active)
- outcome [14]: inactive

Compound: CCCOC(=O)c1ccc(O)cc1
- outcome [1]: inactive
- outcome [2]: inactive
- outcome [3]: inactive
- AC50 [4]: 157 µM (active)
- outcome [4]: inactive
- outcome [19]: inactive
- AC50 [5]: 6.06 µM (active) and 16 µM (active)
- outcome [6]: inactive
- outcome [7]: inactive
- outcome [8]: inactive
- outcome [9]: inactive
- outcome [10]: inactive
- outcome [11]: inactive
- AC50 [18]: 176 µM (active)
- outcome [18]: inactive
- outcome [12]: inactive
- outcome [13]: inactive
- AC50 [14]: 100 µM (active)
- outcome [14]: inactive

Compound: CC(C)(C)c1ccc(O)c(C(C)(C)C)c1
- outcome [1]: inactive
- outcome [2]: inactive
- outcome [3]: inactive
- outcome [4]: inactive
- outcome [5]: inactive
- outcome [6]: inactive
- outcome [8]: inactive
- outcome [9]: inactive
- outcome [10]: inactive
- outcome [16]: inactive
- outcome [11]: inactive
- outcome [18]: inactive
- outcome [12]: inactive
- outcome [13]: inactive
- outcome [14]: inactive

Compound: CN1CCN(c2ccccc2/C=C2\SCCN(c3ccc(Cl)c(Cl)c3)C2=O)CC1
- outcome [1]: inactive
- outcome [2]: inactive
- outcome [3]: inactive
- outcome [4]: inactive
- outcome [5]: inactive
- outcome [6]: inactive
- outcome [8]: inactive
- outcome [9]: inactive
- outcome [10]: inactive
- outcome [20]: inactive
- outcome [11]: inactive
- outcome [18]: inactive
- outcome [12]: inactive
- outcome [13]: inactive
- outcome [14]: inactive

Compound: CCCCC[C@H](O)CC(=O)CCc1ccc(O)c(OC)c1
- outcome [1]: inactive
- outcome [2]: inactive
- outcome [3]: inactive
- outcome [4]: inactive
- outcome [5]: inactive
- outcome [6]: inactive
- outcome [8]: inactive
- outcome [9]: inactive
- outcome [10]: inactive
- AC50 [20]: 149 µM (active)
- outcome [15]: inactive
- outcome [16]: inactive
- outcome [11]: inactive
- outcome [18]: inactive
- outcome [12]: inactive
- outcome [13]: inactive
- outcome [14]: inactive

Compound: CCCCCCCCCCCCN1CCCC1=O
- outcome [1]: inactive
- outcome [2]: inactive
- outcome [3]: inactive
- outcome [4]: inactive
- outcome [5]: inactive
- outcome [6]: inactive
- outcome [7]: inactive
- outcome [8]: inactive
- outcome [9]: inactive
- outcome [10]: inactive
- outcome [16]: inactive
- outcome [17]: inactive
- outcome [11]: inactive
- outcome [18]: inactive
- outcome [12]: inactive
- outcome [13]: inactive
- outcome [14]: inactive

Reference: PubChem BioAssay (EPA / NIEHS)
